SMILES strings stand for the structures. Records with an inconclusive call do not appear. Activity calls are given as the source filed them. Rule for the calls, unless noted: active = hit-call score of the fitted dose curve at least 0.9, where 1 is the maximum; inconclusive = response in the unintended direction; inactive = score below 0.9.

Read-out in assay [1]: X-box binding protein 1 (XBP1), XBP1 (gene 7494)
Description: LTEA_HepaRG_XBP1: Life Technologies and Expression Analysis (LTEA) Assay for X-box binding protein 1 (XBP1) using HepaRG (AID 2283540; active = hit-call score of the fitted dose curve at least 0.9, where 1 is the maximum; inactive = score below 0.9). The conditions noted are these: mRNA level, 48 h; actives raise or lower the signal. The essentials: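 XBP1 transcript by qRT-PCR (housekeeping-normalized: ACTB, GAPDH, POLR2A) after 48 h chemical treatment of HepaRG cells, 8-point half-log series topping at 100 uM, vehicle 0.5% DMSO. Gain and loss of signal fitted relative to DMSO.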

A short description of assay [2]: LTEA_HepaRG_LDH_cytotoxicity: Cytotoxicity Assessment in the Life Technologies and Expression Analysis (LTEA) Assay (AID 2283563). The gist of the method: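 LDH release into culture medium read after 48 h chemical treatment of HepaRG cells. Duplicate wells, eight-point half-log series topping at 100 uM, 0.5% DMSO vehicle and baseline.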
Assay [3] can be described thus: Tanguay_ZF_120hpf_YSE_legacy: (Legacy) Oregon State University Tanguay Lab 120 Hour Post-fertilization zebrafish Assay for Yolk Sac Edema (AID 2283634).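 For AC50: actives raise the incidence of yolk sac edema above the DMSO baseline.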 The essentials: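 Presence or absence of yolk sac edema was recorded at 120 hpf in surviving larvae. These were wild-type Tropical 5D embryos, chorion removed at 4 hpf, held in static exposure at 28C from 6 hpf with 0.64% DMSO vehicle.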

Assay [4] in a line: Tanguay_ZF_120hpf_AXIS_legacy: (Legacy) Oregon State University Tanguay Lab 120 Hour Post-fertilization zebrafish Assay for Body Axis Malformation (AID 2283635).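 For AC50: potency for an increased fraction of larvae scored with body axis malformation.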 The essentials:
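Binary scoring of axis defects at 120 hpf under brightfield, fitted positive versus DMSO. Tropical 5D embryos, chorion removed by pronase at 4 hpf, were singly exposed in sealed, dark plates at 28C from 6 hpf; DMSO 0.64% final.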

Assay [5] is described as follows: Tanguay_ZF_120hpf_EYE_legacy: (Legacy) Oregon State University Tanguay Lab 120 Hour Post-fertilization zebrafish Assay for Eye Malformation (AID 2283636).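 Note: binary presence or absence of eye malformation scored by brightfield in 120 hpf larvae.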 The essentials:
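Static waterborne exposure of dechorionated zebrafish embryos (strain Tropical 5D), 6 to 120 hpf, sealed plates at 28C, 0.64% DMSO vehicle. Eye malformation is scored as a binary endpoint, with gain of signal analysed relative to DMSO.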

Assay [6] in a line: Tanguay_ZF_120hpf_SNOU_legacy: (Legacy) Oregon State University Tanguay Lab 120 Hour Post-fertilization zebrafish Assay for Snout Malformation (AID 2283637). The essentials: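 Dechorionated zebrafish, individually housed from 6 hpf in covered, sealed wells at 28C with 0.64% DMSO vehicle, were examined at 120 hpf for snout malformation. Responses were binary and analysed positive-direction relative to DMSO.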

The nature of assay [7]: Tanguay_ZF_120hpf_JAW_legacy: (Legacy) Oregon State University Tanguay Lab 120 Hour Post-fertilization zebrafish Assay for Jaw Malformation (AID 2283638).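 For AC50: active means more embryos with jaw malformation than DMSO controls.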 The essentials:
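Binary jaw-malformation call at 120 hpf by brightfield microscopy. Embryos (Tropical 5D strain, chorion removed at 4 hpf) were dosed statically at 6 hpf, one per well, at 28C with 0.64% DMSO. Embryos that died were not scored.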

Assay [8] can be described thus: Tanguay_ZF_120hpf_OTIC_legacy: (Legacy) Oregon State University Tanguay Lab 120 Hour Post-fertilization zebrafish Assay for Otic Vesicle Malformation (AID 2283639). The gist of the method:
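Statically exposed wild-type 5D zebrafish embryos, kept sealed and dark at 28C through 120 hours post fertilization, were examined by brightfield microscopy for otic vesicle defects. Responses were recorded as present or absent and analysed relative to DMSO.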

A short description of assay [9]: Tanguay_ZF_120hpf_PE_legacy: (Legacy) Oregon State University Tanguay Lab 120 Hour Post-fertilization zebrafish Assay for Pericardial Edema (AID 2283640).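 For AC50: potency for increased incidence of pericardial edema versus DMSO baseline.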 The essentials: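 Scoring was binary, by brightfield microscopy at 120 hpf, and skipped where mortality occurred. Wild-type embryos were kept under sealed, foil-covered static exposure at 28C in 0.64% (vol/vol) DMSO.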

The nature of assay [10]: Tanguay_ZF_120hpf_BRAI_legacy: (Legacy) Oregon State University Tanguay Lab 120 Hour Post-fertilization zebrafish Assay for Brain Malformation (AID 2283641). The essentials:
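Binary brightfield scoring of brain malformation at 120 hpf in Tropical 5D larvae held under static exposure at 28C (0.64% v/v DMSO), non-mortality endpoints skipped if dead. Positive control: 5uM trimethyltin chloride; fit versus DMSO.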

The target of assay [11] is Cellular tumor antigen p53 (Homo sapiens) (UniProt P04637). Description: TOX21_p53_BLA_p2_ratio: Tox21 HCT-116 p53 Agonism Beta-lactamase Assay, Ratio, Phase 2 (AID 2283592). The gist of the method:
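Read-out is the blue/green (460/530 nm, 405 nm excitation) ratio after 2 h CCF4-AM loading, fitted as gain versus DMSO. Compounds, pinned at 217-fold dilution from DMSO stocks, stayed 16 h on HCT-116 beta-lactamase reporter cells seeded 5 h earlier.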

Assay [12] shares this target. The assay can be described thus: TOX21_p53_BLA_p3_ratio: Tox21 HCT-116 p53 Agonism Beta-lactamase Assay, Ratio, Phase 3 (AID 2283596). The gist of the method:
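Cells were seeded at 4000/well, rested 5 h at 37C, then dosed with DMSO compound solutions (217-fold dilution) for 16 h. CCF4-AM substrate was loaded for 2 h at room temperature, and the 460/530 nm emission ratio was fitted for gain of signal versus DMSO.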

The target is the same in assay [13]. Description: TOX21_p53_BLA_p5_ratio: Tox21 HCT-116 p53 Agonism Beta-lactamase Assay, Ratio, Phase 5 (AID 2283599). The gist of the method: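 HCT-116 cells carrying a p53-inducible beta-lactamase reporter were seeded at 4000 cells/well and dosed after 5 h with compound in DMSO (217-fold dilution). After 16 h at 37C, CCF4-AM substrate was added for 2 h, and the 460/530 nm emission ratio was scored as gain-of-signal versus DMSO.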

Assay [14] shares this target. Description: TOX21_p53_BLA_p4_ratio: Tox21 HCT-116 p53 Agonism Beta-lactamase Assay, Ratio, Phase 4 (AID 2283601). The essentials: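 HCT116 cells carrying an inducible beta-lactamase reporter were plated at 4000 cells/well, rested 5 h, then exposed to compounds in DMSO (217-fold dilution) for 16 h at 37C. CCF4-AM substrate was loaded 2 h at room temperature; 460/530 nm emission ratio scored gain-of-signal versus DMSO.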

Assay [15] is described as follows: Tanguay_ZF_120hpf_MORT_legacy: (Legacy) Oregon State University Tanguay Lab 120 Hour Post-fertilization zebrafish Assay for Mortality (AID 2283633). The gist of the method:
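Static waterborne exposure from 6 to 120 hpf at 28C of single dechorionated wild-type (5D) embryos per well, 0.64% DMSO final. Death recorded present/absent by brightfield at 24 and 120 hpf.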

A short description of assay [16]: TOX21_p53_BLA_p2_viability: Viability Assessment in the Tox21 HCT-116 p53 Agonism Beta-lactamase Assay, Phase 2 (AID 2283591).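 Note: compound exposure lasted 16 h at 37 °C; actives lower the ATP signal meaning cytotoxicity.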 The gist of the method:
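HCT-116 p53-bla cells (4000/well) rested 5 h at 37C, then received compounds in DMSO (217-fold dilution) for 16 h at 37C, 5% CO2. After the CCF4 read, CellTiter-Glo was added; ATP luminescence was read after 30 min at room temperature.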

Assay [17] in a line: TOX21_p53_BLA_p4_viability: Viability Assessment in the Tox21 HCT-116 p53 Agonism Beta-lactamase Assay, Phase 4 (AID 2283597).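 Note: hits lower the luminescence signal meaning cytotoxicity.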 The essentials:
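Cytotoxicity as reduced cellular ATP (CellTiter-Glo luminescence, 30 min room temperature), measured in the same wells following the CCF4 FRET p53 reading. Human HCT-116 cells received compounds in DMSO (217-fold dilution) for 16 h.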

A short description of assay [18]: TOX21_p53_BLA_p3_viability: Viability Assessment in the Tox21 HCT-116 p53 Agonism Beta-lactamase Assay, Phase 3 (AID 2283593).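 Note: cells exposed to compound for 16 h before reading.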 The gist of the method: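 HCT-116 cells (4000/well) rested 5 h at 37C, then got DMSO compounds by pin tool (217-fold dilution) for 16 h at 37C, 5% CO2. After the bla read, CellTiter-Glo was added and luminescence read at 30 min, room temperature.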

Sequence of Cellular tumor antigen p53 (Homo sapiens) (P04637 whole entry, looked up): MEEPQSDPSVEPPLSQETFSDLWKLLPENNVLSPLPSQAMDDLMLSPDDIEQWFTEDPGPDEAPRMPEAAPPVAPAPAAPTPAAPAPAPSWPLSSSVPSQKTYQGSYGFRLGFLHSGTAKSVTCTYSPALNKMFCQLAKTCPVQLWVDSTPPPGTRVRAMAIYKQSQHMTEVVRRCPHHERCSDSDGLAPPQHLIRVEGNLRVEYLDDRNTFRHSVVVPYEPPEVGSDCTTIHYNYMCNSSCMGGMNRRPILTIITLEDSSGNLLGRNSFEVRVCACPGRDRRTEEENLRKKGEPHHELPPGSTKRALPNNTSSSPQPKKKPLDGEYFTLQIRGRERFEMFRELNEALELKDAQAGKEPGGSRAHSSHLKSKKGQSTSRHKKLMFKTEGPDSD

Broadly, the AC50 is the concentration giving half of the maximal activity seen. Regarding `CCNC(=O)NC(=O)C(C#N)=NOC`, the compound was called inactive in [1], in assay [2], in assay [8] and in assay [10]. Besides, the AC50 in assay [3] was 37.8 µM (active); in assay [4], 46 µM (active); in assay [5], 51.5 µM (active); in assay [6], 24.5 µM (active); in assay [7], 19.6 µM (active); in assay [9], 47 µM (active).
With `CCOP(=S)(OCC)Oc1nc(Cl)n(C(C)C)n1`, the compound was classed as inactive in [1], in assay [2], in assay [11], in assay [12], in [13] and in assay [14]. Further, the compound was called inactive in assay [15], in assay [5], in assay [6], in assay [7], in assay [9] and in assay [10]. For the same compound, the AC50 in assay [3] was 37.4 µM (active); in [4], 14.4 µM (active).
Consider `CN=C=S`, for which the half-maximal activity concentration (AC50) in [1] was 17.3 µM (active). The compound was called inactive in assay [2], in assay [16], in assay [11], in assay [12], in assay [17] and in assay [13]. Besides, the result in [14], in assay [15], in [3], in [4], in [5] and in assay [8] was inactive. Besides, the call in assay [9] and in assay [10] was inactive.
For `N#CN=C1SCCN1Cc1ccc(Cl)nc1`, the compound was classed as inactive in [1], in [2], in assay [18], in assay [12], in assay [13] and in assay [14]. Moreover, the result in assay [15], in [3], in [4], in [5], in [6] and in assay [7] was inactive. The compound was classed as inactive in assay [8], in assay [9] and in assay [10].
As for `COP(=O)(OC)O/C(C)=C/C(=O)N(C)C`, the compound was called inactive in assay [1], in assay [2], in assay [16], in assay [13], in [14] and in assay [15]. In addition, the result in assay [3], in assay [4], in assay [5], in assay [6], in assay [7] and in assay [8] was inactive. Further, the outcome in [9] and in [10] was inactive.
`CCNP(=S)(OC)O/C(C)=C/C(=O)OC(C)C` (configuration not stated): the compound was called inactive in assay [1], in assay [2], in assay [16], in [12], in assay [17] and in assay [14]. The outcome in assay [15], in assay [3], in assay [4], in assay [5], in [6] and in [7] was inactive. In addition, the call in assay [8], in [9] and in assay [10] was inactive.
Regarding `CN/C(=N\[N+](=O)[O-])NCc1cnc(Cl)s1`, the compound was classed as inactive in assay [1], in [2], in assay [16], in assay [11], in assay [17] and in assay [14]. For the same compound, the outcome in assay [15], in assay [3], in assay [4], in assay [5], in [6] and in [7] was inactive. In addition, the outcome in assay [8], in [9] and in assay [10] was inactive.
With `O=C(O)c1c(Cl)ccc2cc(Cl)cnc12`, the result in assay [1], in assay [2], in [15], in assay [3], in assay [4] and in assay [5] was inactive. For the same compound, the result in [6], in assay [7], in assay [8] and in [9] was inactive.
In the case of `COCc1cnc(C2=NC(C)(C(C)C)C(=O)N2)c(C(=O)O)c1` (configuration not stated), the call in [1], in assay [2], in [15], in assay [3], in assay [5] and in [6] was inactive. Besides, the compound was classed as inactive in assay [7], in assay [9] and in [10].

These data come from PubChem BioAssay (EPA / NIEHS).
